Reference: PubChem BioAssay (NCATS)
Values without a mark were called inactive. For part of these data: Measured potencies and affinities stand elsewhere. Active and inactive are the calls of the source. How the calls were made is not given here. Square brackets hold non-standard residues; d marks the D form. Peptide text beside a SMILES is read from it. * marks the point of attachment. Sta = CC(C)C[C@H](N)[C@@H](O)CC(=O)O; Isovaleryl = CC(C)CC(=O)*

Assays:
[1] = Ebola virus entry assay, green fluorescence channel
[2] = Ebola virus entry assay, blue channel fluorescence
[3] = Ebola virus entry assay, ratio channel
[4] = Ebola virus entry assay, green channel fluorescence
[5] = Ebola virus entry assay, reporter ratio channel; Channel type: primary
[6] = Ebola virus entry assay, blue channel (ratio component)
Wherever efficacy is given: 0% is about no effect.

Structure (SMILES)	efficacy [1] [%]	outcome [2]	outcome [3]	outcome [4]	outcome [5]	outcome [6]	AC50 [5]
CC(=O)OCC(=O)[C@@]1(O)CCC2C3CCC4=CC(=O)CC[C@]4(C)C3[C@@H](O)C[C@@]21C (some centres undefined)	-12.5	inactive	inactive	inactive	inactive	inactive	–
O=C(NCCCN1CCOCC1)c1ccc(Cl)cc1	-12.2	inactive	inactive	inactive	inactive	inactive	–
CCn1cc(C(=O)O)c(=O)c2cc(F)c(N3CCN(C)CC3)cc21	-16.7	inactive	inactive	inactive	inactive	inactive	–
CCOC(=O)CN1CCCC1=O	24	inactive	inactive	inactive	inactive	inactive	–
Oc1c(I)cc(Cl)c2cccnc12	46.4	inactive	inactive	inactive	inactive	inactive	–
CC(O)COc1ccccc1 (centres undefined)	11.7	inactive	inactive	inactive	inactive	inactive	–
CCOC(=O)OC(C)OC1=C(C(=O)Nc2ccccn2)N(C)S(=O)(=O)c2ccccc21 (centres undefined)	12.4	inactive	inactive	inactive	inactive	inactive	–
O=c1[nH]c2ccccc2c(=O)n1CCCl	-18.7	inactive	inactive	inactive	inactive	inactive	–
CC(=O)Oc1ccc(C2(c3ccc(OC(C)=O)cc3)C(=O)Nc3ccccc32)cc1	-16	inactive	inactive	inactive	inactive	inactive	–
CC(=O)Oc1ccc(C2(c3ccc(OC(C)=O)cc3)Oc3ccccc3NC2=O)cc1	-26.7	inactive	inactive	inactive	inactive	inactive	–
NCCc1cnc[nH]1	13.4	inactive	inactive	inactive	inactive	inactive	–
Cc1ccc(O)c(-n2nc3ccccc3n2)c1	21	inactive	inactive	inactive	inactive	inactive	–
CN1[C@@H]2CC[C@H]1CC(NC(=O)n1c(=O)[nH]c3ccccc31)C2 (some centres undefined)	-15.6	inactive	inactive	inactive	inactive	inactive	–
CCOC(=O)c1ccc(NC(=O)CN2CCCCC2)cc1	-17.3	inactive	inactive	inactive	inactive	inactive	–
Cc1cccc(C)c1NC(=O)C(C)N (centres undefined)	-28.5	inactive	inactive	inactive	inactive	inactive	–
O=C(CCN1CCN(CCO)CC1)N1c2ccccc2Sc2ccc(C(F)(F)F)cc21	14.8	inactive	inactive	inactive	inactive	inactive	–
O=C(CCCCl)c1ccc(F)cc1	36.2	inactive	inactive	inactive	inactive	inactive	–
C#C[C@]1(O)CC[C@H]2[C@@H]3CCC4=CC(=O)CC[C@@H]4[C@H]3CC[C@@]21C	-11.7	inactive	inactive	inactive	inactive	inactive	–
OCc1ccccc1O	-17.7	inactive	inactive	inactive	inactive	inactive	–
CC[N+](CC)(CC)CCOC(=O)C(C1CCCC1)C1CCCC1	39.4	inactive	inactive	inactive	inactive	inactive	–
CCOc1ccc(NC(C)=O)cc1	-22.6	inactive	inactive	inactive	inactive	inactive	–
NC(=O)CC[C@@H](N)C(=O)O	-11.5	inactive	inactive	inactive	inactive	inactive	–
CCO[C@H]1O[C@@H]2OC3(C)CC[C@H]4[C@H](C)CC[C@@H]([C@H]1C)[C@@]24OO3	19.2	inactive	inactive	inactive	inactive	inactive	–
C[N+]12CCC(CC1)C(OC(=O)C(O)(c1ccccc1)c1ccccc1)C2 (centres undefined)	11.2	inactive	inactive	inactive	inactive	inactive	–
O=C(O)Cn1c(C(=O)Nc2nc(-c3ccccc3Cl)cs2)cc2ccccc21	-23.1	inactive	inactive	inactive	inactive	inactive	–
CC1(C)CO[C@@H](CC(=O)O)CN1	-12.4	inactive	inactive	inactive	inactive	inactive	–
CCCCCCCCCCCCOS(=O)(=O)O	-26.4	inactive	inactive	inactive	inactive	inactive	–

Structure (SMILES)	efficacy [1] [%]	outcome [2]	outcome [3]	outcome [4]	outcome [5]	outcome [6]	AC50 [5]
O=S1(=O)OC(c2ccc(O)cc2)(c2ccc(O)cc2)c2ccccc21	19.3	inactive	inactive	inactive	inactive	inactive	–
O=C(O)C(Cc1cc(I)c(O)c(I)c1)c1ccccc1 (centres undefined)	-25.4	inactive	inactive	inactive	inactive	inactive	–
CC(C)CC(=O)N[C@H](C(=O)N[C@H](C(=O)N[C@@H](CC(C)C)[C@@H](O)CC(=O)N[C@@H](C)C(=O)N[C@@H](CC(C)C)[C@@H](O)CC(=O)O)C(C)C)C(C)C (Isovaleryl-VV[Sta]A[Sta]-OH)	-12.4	inactive	inactive	inactive	inactive	inactive	–
O=C(Oc1cccc2cccnc12)c1ccccc1	-27.7	inactive	inactive	inactive	inactive	inactive	–
CC1(C)CCC(C)(C)c2cc(NC(=O)c3ccc(C(=O)O)cc3)ccc21	21.8	inactive	inactive	inactive	inactive	inactive	–
CN1C(=O)CC(c2ccccc2)C1=O (centres undefined)	12.2	inactive	inactive	inactive	inactive	inactive	–
OC[C@@H](O)[C@@H](O)[C@H](O)[C@H](O)CO	11.8	inactive	inactive	inactive	inactive	inactive	–
OC[C@H]1O[C@@H](n2cnc3c(=S)nc[nH]c32)[C@H](O)[C@@H]1O	23.6	inactive	inactive	inactive	inactive	inactive	–
CC(=O)N[C@@H](CO)C(=O)N[C@@H](CC(=O)O)C(=O)N[C@@H](CCCCN)C(=O)N1CCC[C@H]1C(=O)O (Ac-SDKP-OH)	17.5	inactive	inactive	inactive	inactive	inactive	–
O=C(OCC(O)CO)c1ccccc1Nc1ccnc2c(C(F)(F)F)cccc12 (centres undefined)	31.1	inactive	inactive	inactive	inactive	inactive	–
OCC(CO)N[C@H]1C[C@](O)(CO)[C@@H](O)[C@H](O)[C@H]1O	-14.7	inactive	inactive	inactive	inactive	inactive	–
CCOC(=O)C(=O)CCc1ccccc1	-17.5	inactive	inactive	inactive	inactive	inactive	–
COc1ccccc1OC(=O)Oc1ccccc1OC	-25.8	inactive	inactive	inactive	inactive	inactive	–
N[C@@H](CSCCCO)C(=O)O	25.1	inactive	inactive	inactive	inactive	inactive	–
O=C(O)c1cn(C2CC2)c2cc(Cl)c(F)cc2c1=O	14.4	inactive	inactive	inactive	inactive	inactive	–
CCOC(=O)NC(C)(C)Cc1ccc(Cl)cc1	-26.2	inactive	inactive	inactive	inactive	inactive	–
CN1C[C@@H](NS(=O)(=O)N(C)C)C[C@@H]2c3cccc4c3c(cn4C)C[C@H]21	31.9	inactive	inactive	inactive	–	inactive	39.8 µM (active)
ClCc1cccc(Cl)c1	-21.7	inactive	inactive	inactive	inactive	inactive	–
COc1ccc2c(c1OC)C(=O)O[C@@H]2[C@H]1c2c(cc3c(c2OC)OCO3)CCN1C	-21	inactive	inactive	inactive	inactive	inactive	–
CCN[C@@H]1C[C@H](N)[C@@H](OC2OC(CN)=CCC2N)[C@H](O)[C@H]1O[C@H]1OC[C@](C)(O)[C@H](NC)[C@H]1O (some centres undefined)	-8.89	inactive	inactive	inactive	inactive	inactive	–
C1CCN2C[C@@H]3C[C@@H](CN4CCCC[C@@H]34)[C@H]2C1	13.4	inactive	inactive	inactive	inactive	inactive	–
CNc1c2c(nn1C)CCCC2	-13.1	inactive	inactive	inactive	inactive	inactive	–
CC(O)Cn1cnc2c1c(=O)n(C)c(=O)n2C (centres undefined)	6.04	inactive	inactive	inactive	inactive	inactive	–
O=c1[nH]c(=O)c2ccccc2o1	15	inactive	inactive	inactive	inactive	inactive	–
NNC(=O)CP(=O)(c1ccccc1)c1ccccc1	11.5	inactive	inactive	inactive	inactive	inactive	–
N[C@H](C(=O)O)c1ccc(O)cc1	11.9	inactive	inactive	inactive	inactive	inactive	–
C[N+]1(CC2COC(c3ccccc3)(C3CCCCC3)O2)CCCCC1 (centres undefined)	48.1	inactive	inactive	inactive	inactive	inactive	–
